According to PubChem BioAssay:
The source made the active and inactive calls.

Legend:
[1] = small molecules captured by biotinylated probe aFSTL3 – biochemical, small-molecule microarray, fluorescence 635/667, stem cell growth factor project, primary screen (AID 1064); conditions: higher = more signal;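 also: measures binding of the biotinylated anti-FSTL3 antibody to printed compounds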
[2] = binders from COS7 lysate, DM2A8 probe, primary screen, torsin A project, cell lysate, small-molecule microarray, fluorescence 635/667 (AID 1065); conditions: higher = more signal, COS7 lysate expressing mutant human TOR1A
[3] = small molecules captured by biotinylated probe aFGF2 – biochemical, small-molecule microarray, fluorescence 635/667, stem cell growth factor project, primary screen (AID 1067); conditions: higher = more signal;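 also: measures binding of biotinylated aFGF2 protein to printed compounds on slides; z-score merges feature fluorescence and signal-to-noise across triplicate slides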
[4] = small molecules captured by biotinylated probe aFGF10 – biochemical, small-molecule microarray, fluorescence 635/667, stem cell growth factor project, primary screen (AID 1071); conditions: higher = more signal;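 also: score merges 667 nm spot intensity and signal to noise from triplicate slides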
[5] = molecular target: Neurogenic locus notch homolog protein 2 (Homo sapiens) (UniProt Q04721); test: small molecules binding Notch2 protein – biochemical, small-molecule microarray, 635 nm fluorescence, stem cell growth factors, primary screen (AID 1073); conditions: higher = more signal
[6] = molecular target: Pro-neuregulin-1, membrane-bound isoform (Homo sapiens) (UniProt Q02297); test: small molecules binding neuregulin-1 protein – biochemical, small-molecule microarray, fluorescence 635/667, psychiatric disease protein project, primary screen (AID 1075); conditions: NRG1 binding, 635 nm fluorescence, higher = more signal;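 also: score combines 667 nm spot fluorescence with signal to noise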
[7] = tested on: Neuregulin-1 EGF-like domain; test: small molecules binding NRG1 EGF domain – biochemical, small-molecule microarray, 635 nm fluorescence, primary screen (AID 1081); conditions: higher = more signal;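 also: binding of the protein to compounds printed on small-molecule microarray slides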
[8] = FRG1 expression reporter modulators in myotubes – cell-based, C2C12 myotubes, firefly/Renilla luciferase, luminescence, FRG1 inhibition for FSHD, primary screen (AID 1084); conditions: FRG1 promoter luciferase, higher = more signal, called active from +8 up or from −8 down
[9] = small molecules captured by biotinylated probe aFST – biochemical, small-molecule microarray, fluorescence 635/667, stem cell growth factor project, primary screen (AID 1086); conditions: higher = more signal;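 also: score merges 667 nm fluorescence with signal-to-noise of each printed compound spot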
[10] = binders of probe aHhip on microarray, primary screen, stem cell growth factor project, biochemical, small-molecule microarray, fluorescence 635/667 (AID 1087); conditions: higher = more signal;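 also: score merges spot fluorescence at 667nm with spot signal to noise ratio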
[11] = tested on: PRMT1 (protein arginine N-methyltransferase 1); test: small molecules binding arginine methyltransferase PRMT1 – biochemical, small-molecule microarray, 635 nm fluorescence, primary screen (AID 1088); conditions: higher = more signal;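 also: binding of Prmt1 protein to compounds spotted on small-molecule microarray slides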
[12] = growth effects on S. cerevisiae YJM789 – YJM789 clinical isolate, OD600, 24 h, basal, primary screen (AID 1089); conditions: higher = more signal, called active from +8 up or from −8 down;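 also: growth of clinical yeast isolate S. cerevisiae YJM 789 seeded 1000 cells per well; test concentration not given here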
[13] = S. pombe growth modifiers, basal conditions – strain 972, OD600, 24 h, no modulator, primary screen (AID 1090);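 also: basal condition with compound alone and no growth modifier present; test concentration not given here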; conditions: S. pombe 972 growth, higher = more signal, called active from +8 up or from −8 down
[14] = budding yeast growth modifiers under rapamycin – strain BY4716, OD600, 96 h, primary screen (AID 1091); also: test concentration not given here; conditions: S. cerevisiae BY4716 + rapamycin, higher = more signal, called active from +8 up or from −8 down
[15] = molecular target: Torsin-1A-interacting protein 2 (Homo sapiens) (UniProt Q8NFQ8); test: small molecules binding lysate-expressed LULL1 – cell lysate, human LULL1 lysate, 635/667 nm fluorescence, primary screen (AID 1092); conditions: small-molecule microarray, hLULL1 lysate binding, 635 nm fluorescence; higher = more signal;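 also: probe is lysate of COS7 cells overexpressing human LULL1; score merges per-feature 667 nm fluorescence with signal-to-noise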
[16] = optical density change of DRC41 E. coli – strain DRC41, OD650, 24 h, E. coli filamentation project, primary screen (AID 1093);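 also: MC1000 strain lacking acrAB efflux and sulA so SOS filamentation is blocked; test concentration not given here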; conditions: E. coli DRC41 growth, higher = more signal, called active from +8 up or from −8 down
[17] = probe aLefty2 binding to arrayed compounds – biochemical, biotinylated probe, 635/667 nm fluorescence, primary screen (AID 1094); conditions: small-molecule microarray, higher = more signal;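 also: score merges spot fluorescence near 667 nm with spot signal-to-noise ratio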
[18] = tested on: Noggin (protein binding on small-molecule microarray); test: small molecules binding Noggin protein – biochemical, 635/667 nm fluorescence, primary screen (AID 1095); conditions: 635 nm fluorescence, higher = more signal;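 also: score merges 667 nm feature fluorescence with signal to noise over triplicate slides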
[19] = molecular target: Neurogenic locus notch homolog protein 3 (Homo sapiens) (UniProt Q9UM47); test: small molecules binding NOTCH3 protein – biochemical, 635/667 nm fluorescence, primary screen (AID 1096); conditions: small-molecule microarray, 635 nm fluorescence, higher = more signal
[20] = probe aEGFR binding to arrayed compounds – biochemical, biotinylated probe, 635/667 nm fluorescence, primary screen (AID 1097); conditions: small-molecule microarray, higher = more signal;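 also: probe is a biotinylated anti-EGFR antibody binding compounds printed on slides; score combines fluorescence near 667 nm and signal to noise of each spot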

Sequence of Pro-neuregulin-1, membrane-bound isoform (Homo sapiens) (Q02297 whole entry, looked up, the tested form may be a part, canonical isoform): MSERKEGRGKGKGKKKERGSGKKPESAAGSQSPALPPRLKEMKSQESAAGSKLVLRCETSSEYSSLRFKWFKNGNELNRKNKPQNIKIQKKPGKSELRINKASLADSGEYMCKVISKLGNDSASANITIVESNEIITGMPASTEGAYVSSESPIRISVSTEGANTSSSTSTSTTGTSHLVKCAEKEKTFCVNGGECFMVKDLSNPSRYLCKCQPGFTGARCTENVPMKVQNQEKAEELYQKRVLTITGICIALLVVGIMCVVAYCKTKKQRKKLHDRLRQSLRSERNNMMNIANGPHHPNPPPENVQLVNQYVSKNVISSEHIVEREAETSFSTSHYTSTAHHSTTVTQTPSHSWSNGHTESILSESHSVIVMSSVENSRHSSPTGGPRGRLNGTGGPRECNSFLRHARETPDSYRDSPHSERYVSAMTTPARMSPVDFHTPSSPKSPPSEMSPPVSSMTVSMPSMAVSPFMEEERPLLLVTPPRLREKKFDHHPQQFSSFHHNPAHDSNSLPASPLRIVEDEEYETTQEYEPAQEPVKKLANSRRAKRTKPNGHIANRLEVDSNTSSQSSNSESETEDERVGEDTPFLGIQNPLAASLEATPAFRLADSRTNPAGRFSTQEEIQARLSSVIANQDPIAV
Sequence of Neurogenic locus notch homolog protein 3 (Homo sapiens) (Q9UM47 whole entry, looked up): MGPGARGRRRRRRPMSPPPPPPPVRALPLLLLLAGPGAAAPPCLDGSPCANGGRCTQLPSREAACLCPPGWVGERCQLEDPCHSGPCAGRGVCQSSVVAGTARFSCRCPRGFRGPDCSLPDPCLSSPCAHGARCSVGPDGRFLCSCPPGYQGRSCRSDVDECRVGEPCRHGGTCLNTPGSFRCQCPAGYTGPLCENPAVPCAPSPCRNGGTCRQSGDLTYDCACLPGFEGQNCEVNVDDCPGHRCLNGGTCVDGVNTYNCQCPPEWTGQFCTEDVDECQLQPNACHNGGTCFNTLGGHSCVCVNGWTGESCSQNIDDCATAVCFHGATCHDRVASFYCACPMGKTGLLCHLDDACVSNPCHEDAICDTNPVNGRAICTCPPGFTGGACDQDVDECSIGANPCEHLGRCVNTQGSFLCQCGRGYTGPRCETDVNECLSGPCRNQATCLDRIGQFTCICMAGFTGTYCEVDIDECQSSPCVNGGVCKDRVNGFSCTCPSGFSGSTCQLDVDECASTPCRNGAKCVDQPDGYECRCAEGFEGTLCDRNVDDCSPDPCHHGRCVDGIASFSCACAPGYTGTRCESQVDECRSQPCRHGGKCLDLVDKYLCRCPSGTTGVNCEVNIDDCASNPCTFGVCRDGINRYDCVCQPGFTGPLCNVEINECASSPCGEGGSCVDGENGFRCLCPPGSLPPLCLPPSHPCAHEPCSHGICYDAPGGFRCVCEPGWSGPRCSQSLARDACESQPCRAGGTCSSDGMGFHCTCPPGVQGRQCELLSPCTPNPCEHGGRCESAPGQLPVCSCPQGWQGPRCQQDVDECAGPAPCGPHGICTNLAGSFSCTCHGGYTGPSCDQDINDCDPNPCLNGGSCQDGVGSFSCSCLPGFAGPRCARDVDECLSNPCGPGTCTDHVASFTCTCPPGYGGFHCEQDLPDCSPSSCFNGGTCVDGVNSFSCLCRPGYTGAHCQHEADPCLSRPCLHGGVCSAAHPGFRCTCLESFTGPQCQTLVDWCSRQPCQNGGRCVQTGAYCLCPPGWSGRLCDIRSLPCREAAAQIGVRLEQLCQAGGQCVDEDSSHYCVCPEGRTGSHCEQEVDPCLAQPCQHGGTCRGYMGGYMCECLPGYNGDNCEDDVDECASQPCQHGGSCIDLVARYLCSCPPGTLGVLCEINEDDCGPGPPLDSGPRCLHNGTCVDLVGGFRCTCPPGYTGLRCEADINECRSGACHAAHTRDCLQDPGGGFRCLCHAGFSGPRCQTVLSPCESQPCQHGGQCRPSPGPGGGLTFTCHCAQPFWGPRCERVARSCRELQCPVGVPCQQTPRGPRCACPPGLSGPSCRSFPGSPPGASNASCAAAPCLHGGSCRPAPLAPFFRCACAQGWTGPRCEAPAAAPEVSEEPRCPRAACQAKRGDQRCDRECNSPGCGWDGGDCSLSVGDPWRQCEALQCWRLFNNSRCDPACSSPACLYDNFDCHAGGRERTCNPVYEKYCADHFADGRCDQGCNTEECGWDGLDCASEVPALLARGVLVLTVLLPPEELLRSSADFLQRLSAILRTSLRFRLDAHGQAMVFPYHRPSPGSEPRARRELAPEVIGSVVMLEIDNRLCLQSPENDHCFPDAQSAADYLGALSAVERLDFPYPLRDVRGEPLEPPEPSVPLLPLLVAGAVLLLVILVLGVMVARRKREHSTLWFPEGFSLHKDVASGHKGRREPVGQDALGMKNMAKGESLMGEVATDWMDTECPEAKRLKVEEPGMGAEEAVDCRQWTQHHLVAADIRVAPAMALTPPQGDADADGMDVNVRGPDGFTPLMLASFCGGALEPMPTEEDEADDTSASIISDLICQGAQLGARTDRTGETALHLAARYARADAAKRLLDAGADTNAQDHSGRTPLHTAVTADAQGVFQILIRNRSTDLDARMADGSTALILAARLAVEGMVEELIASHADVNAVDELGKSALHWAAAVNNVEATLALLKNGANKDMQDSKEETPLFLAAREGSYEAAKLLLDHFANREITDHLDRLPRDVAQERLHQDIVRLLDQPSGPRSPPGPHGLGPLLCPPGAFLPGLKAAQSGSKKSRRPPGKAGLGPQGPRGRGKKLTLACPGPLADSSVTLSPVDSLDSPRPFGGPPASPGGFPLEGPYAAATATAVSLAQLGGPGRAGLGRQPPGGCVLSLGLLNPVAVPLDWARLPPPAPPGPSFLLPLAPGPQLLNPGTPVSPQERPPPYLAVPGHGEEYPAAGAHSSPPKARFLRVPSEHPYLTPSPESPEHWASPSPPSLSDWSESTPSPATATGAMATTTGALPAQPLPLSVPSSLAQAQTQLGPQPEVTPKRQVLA
Sequence of Torsin-1A-interacting protein 2 (Homo sapiens) (Q8NFQ8 whole entry, looked up): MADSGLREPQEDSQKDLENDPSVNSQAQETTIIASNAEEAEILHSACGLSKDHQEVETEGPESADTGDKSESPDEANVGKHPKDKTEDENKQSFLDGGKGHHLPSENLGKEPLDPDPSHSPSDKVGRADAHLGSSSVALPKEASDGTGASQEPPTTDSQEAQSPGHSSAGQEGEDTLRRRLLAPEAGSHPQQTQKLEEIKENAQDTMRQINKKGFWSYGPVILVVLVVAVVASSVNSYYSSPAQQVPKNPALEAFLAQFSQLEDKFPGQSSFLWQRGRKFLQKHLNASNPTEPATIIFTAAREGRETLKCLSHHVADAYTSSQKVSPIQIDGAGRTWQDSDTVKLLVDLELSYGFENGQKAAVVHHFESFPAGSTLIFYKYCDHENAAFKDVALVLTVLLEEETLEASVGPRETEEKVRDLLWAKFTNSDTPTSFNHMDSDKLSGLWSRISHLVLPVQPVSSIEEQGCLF

Row | Structure (SMILES) | composite z-score [1] | composite z-score [2] | composite z-score [3] | composite z-score [4] | composite z-score [5] | composite z-score [6] | composite z-score [7] | z-score [8] | composite z-score [9] | composite z-score [10] | composite z-score [11] | z-score [12] | z-score [13] | z-score [14] | composite z-score [15] | z-score [16] | composite z-score [17] | composite z-score [18] | composite z-score [19] | composite z-score [20]
1 | COc1ccc(O[C@H]2C=C[C@@H](c3ccccc3)O[C@@H]2CO)cc1 | -0.176 | -0.15 | -0.121 | 0.291 | -0.359 | -0.224 | -0.134 | 0.403 (inactive) | -0.221 | 0.0458 | 0.018 | 0.711 (inactive) | -1.27 (inactive) | -1.02 (inactive) | 0.0141 | 0.299 (inactive) | -0.0603 | 0.14 | 0.0607 | -0.0146
2 | COC(=O)[C@H](C)NC(=O)CCC1CC(OC(=O)NCc2cccc3ccccc23)CC2(CCCC(COC(=O)NCCCN3CCCC3=O)O2)O1 (stereo not given in full) | -0.669 | -0.158 | -0.141 | 0.119 | 1.43 | 0.567 | 0.925 | -3.13 (inactive) | 1.01 | 0.208 | 1.58 | 0.691 (inactive) | 1.05 (inactive) | 0.187 (inactive) | 1.89 | -1.25 (inactive) | 0.0598 | 0.79 | 1.14 | 0.074
3 | O=C1[C@H]2[C@H]3[C@H](O)[C@H](O)CC(=NO[C@@H]4O[C@H](CO)[C@@H](O)[C@H](O)[C@H]4O)[C@H]3CC[C@H]2C(=O)N1C[C@@H]1CCCO1 | -0.151 | 1.07 | -0.121 | 0.126 | 0.57 | -0.506 | -0.744 | 0.189 (inactive) | 0.045 | -0.0994 | -0.099 | 0.539 (inactive) | 0.944 (inactive) | 0.734 (inactive) | -0.162 | 0.457 (inactive) | 0.0136 | 0.379 | 0.0492 | -0.0578
4 | COC(=O)[C@H](C)NC(=O)CCC1CC(OC(=O)NCCc2ccc(F)cc2)CC2(CCCC(COC(=O)NCCc3ccccc3OC)O2)O1 (stereo not given in full) | -0.93 | -0.328 | -0.172 | 0.706 | 1.16 | 0.608 | 0.729 | -0.0438 (inactive) | -0.0835 | -0.361 | 1.11 | 0.522 (inactive) | 0.89 (inactive) | 0.896 (inactive) | 1.16 | -0.0328 (inactive) | -0.0916 | 0.452 | 1.09 | 0.104
5 | CCOC(=O)NN=C1C[C@@H](O)[C@@H](O)[C@@H]2[C@@H]3C(=O)N(C[C@@H]4CCCO4)C(=O)[C@@H]3CC[C@H]12 | -0.548 | -0.274 | -0.0217 | 0.217 | 0.701 | 0.203 | 0.34 | 0.577 (inactive) | -0.0482 | -0.143 | 0.611 | -1.43 (inactive) | -0.318 (inactive) | -0.0602 (inactive) | 0.448 | 0.416 (inactive) | -0.179 | 0.481 | 0.411 | -0.0668
6 | CC(CCC(=O)OC[C@H]1O[C@H](C#Cc2ccccc2)C=C[C@@H]1Oc1ccc(C)cc1)=NOC(C)CN1CCCc2nc(C)c(C)cc21 (stereo not given in full) | -0.293 | 0.0877 | -0.0783 | 0.413 | 0.869 | 0.617 | 0.684 | 0.517 (inactive) | 0.69 | -0.0319 | 1.33 | 2.01 (inactive) | -1.77 (inactive) | -0.49 (inactive) | 1.5 | 0.915 (inactive) | -0.0849 | 0.538 | 0.894 | -0.0267
7 | C#CCCCON=C1[C@H]2CCn3c(=O)n([C@@H](CC)c4ccccc4)c(=O)n3[C@H]2[C@H](O)[C@@H]2O[C@H]12 | -0.409 | 0.152 | 0.0047 | 0.353 | 0.148 | 0.24 | 0.322 | 0.456 (inactive) | -0.0356 | -0.261 | -0.142 | -0.455 (inactive) | -1.1 (inactive) | -0.533 (inactive) | 0.883 | -0.647 (inactive) | -0.114 | 1.05 | 0.226 | -0.042
8 | O=C1C[C@@H](O)[C@@H](O)[C@@H]2[C@@H]3C(=O)N(c4ccc(F)cc4F)C(=O)[C@@H]3CC[C@H]12 | -0.517 | 0.248 | -0.1 | 0.648 | 0.601 | 0.0794 | 0.354 | -0.536 (inactive) | 0.201 | 0.0373 | 0.599 | -0.175 (inactive) | -0.177 (inactive) | -0.147 (inactive) | 0.734 | 0.124 (inactive) | -0.0782 | 0.43 | 0.6 | -0.0695
9 | O=C1C=C[C@@H](O)[C@@H]2[C@@H]3C(=O)N(Cc4ccccc4)C(=O)[C@@H]3CC[C@@H]12 | -0.496 | -0.0062 | -0.171 | 0.373 | 0.632 | 0.159 | 0.543 | -0.895 (inactive) | 0.0563 | 0.226 | -0.136 | 0.0129 (inactive) | -0.676 (inactive) | -0.795 (inactive) | 0.0218 | 0.575 (inactive) | -0.147 | 0.562 | 0.798 | -0.104
10 | CON=C(C)CCC(=O)OC[C@H]1O[C@H](C#Cc2ccccc2)C=C[C@@H]1Oc1ccc(C)cc1 | -0.453 | -0.172 | -0.0563 | 0.33 | -0.598 | 0.108 | 0.394 | -0.127 (inactive) | 0.423 | 0.0854 | 1.06 | 1.42 (inactive) | -14.2 (active) | 1.52 (inactive) | 0.756 | 0.149 (inactive) | -0.143 | 0.351 | 0.326 | -0.0363
